# aSyn UTR act: Activators via SNCA 5'UTR binding, MLPCN; activity score, % (tested at 7.5 µM), hits read low; alpha-synuclein 5'UTR reporter, activators screen; AID 1814, 2009; 300,000 compounds, 7.1% hits; in the data active means activity score below about -60%
# Hits are given with their value; 0 = inactive. Only a sample is shown.
SMILES,aSyn UTR act
Nc1cc(-c2ccccc2)ccc1O,-118
O=C(N/N=C/c1ccc([N+](=O)[O-])s1)c1ccccc1,0
Cc1ccccc1S(=O)(=O)Nc1nc2ccccc2nc1N1CCc2ccccc2C1,-108.3
COC(=O)c1cn(C(=O)c2ccc(OC)cc2)c2ccccc12,-147
Cc1nn(C)c(=O)c(N)c1-c1cc(-c2ccc(Cl)c(Cl)c2)n[nH]1,-71
Oc1ccccc1NCC(O)Cn1ccc2ccccc21 (stereo not drawn),-113
COc1cccc2c(=O)c(C(=O)NCc3cccs3)c[nH]c12,-139
CCn1c(SC(C)C)nnc1-c1cc(-c2ccccc2)sc1N,-171.4
COc1ccc(-c2nn(-c3ccccc3)cc2/C=N/NC(=O)c2ccc3c(c2)OCO3)cc1,-116.1
COc1cc(OC)cc(-c2cc3nc(C)cc(N4CCN(C(=O)c5ccco5)CC4)n3n2)c1,-70
O=[N+]([O-])c1ccc(C(O)CSC(=S)N2CCCCC2)cc1 (stereo not drawn),-181.3
CCn1nccc1C(=O)Nc1ccc(Cl)cn1,-96
O=c1cccccc1NN=C1CCCCCC1,-140.0
Cc1cc(NC(c2cccnc2)c2ccc3cccnc3c2O)no1 (stereo not drawn),0
Cc1ccc2nc(-c3ccc(NC(=O)CSc4nc(N)cc(=O)[nH]4)cc3)sc2c1,-177
CC1(C)Cc2nc3sc4c(SCC(=O)NCc5ccccc5)ncnc4c3cc2CO1,0
CC(=O)Nc1cccc(OCC(=O)Nc2ccccc2)c1,-114.0
CNc1nnc(-c2cc3cc(Cl)ccc3oc2=O)s1,-77
Cc1cc(-c2cccc([N+](=O)[O-])c2)nc2ccc3ccccc3c12,-108
COc1ccc2c(c1OC)C(=O)OC2Nc1nc(-c2cc3cc(Br)ccc3oc2=O)cs1 (stereo not drawn),-220.9
COc1ccc(OCc2cc(C(=O)N3C[C@@H](C)O[C@@H](C)C3)no2)c(Cl)c1,-67
CC1Cc2cc(/C(O)=C3/C(=O)C(=O)N(CC4CCCO4)C3c3ccco3)ccc2O1 (stereo not drawn),-62
C/C(=N\NC(=O)c1cc(Br)ccc1O)c1cccs1,-111
Cc1cccc(-c2cc3nc(C)cc(C)n3n2)c1,-235
CCCN1CCC(Oc2cccc(C(=O)NCCc3ccccc3)c2)CC1,-72
COc1ccc(CNC(=O)Cc2cccs2)cc1,-70
Cc1ccc(C(=O)Nc2ccc3nc(C)sc3c2)s1,-206
C=CCNC(=O)c1sc(-c2ccccc2)nc1C,-67
O=C(CCCOc1ccccc1)Nc1nc2ccccc2[nH]1,-115

# High-throughput results (PubChem BioAssay)
